This note sets out measurements from PubChem BioAssay.

Assay [1] relates to Aerobactin synthetase IucA (Klebsiella pneumoniae). Kind of assay: inhibition of K. pneumoniae IucA enzyme – biochemical, Tocris library, absorbance (AID 1345561; call rule not given here;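 further: 100% = enzyme without compound and 0% = no enzyme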). The following applies: purified IucA enzyme assay, absorbance (OD) read-out; stronger effect = lower value;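 tested at 8 µM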.
The nature of assay [2]: viability loss with induced miR-34 in A549 – imaging, A549 dox-inducible miR-34, nuclei and caspase counts, primary screen (AID 1347080). The following applies: A549 miR-34 inducible, Hoechst nuclei count, 48 h.
Assay [3] in a line: galactose survival enhancers in mitochondrial complex I cybrids – cell-based, galactose medium, ATP luminescence, primary screen (AID 1645843;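 active means z-score of at least 1.8 in each of two replicates, scored against plate mean and spread of sample wells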;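 further: positive z means more ATP and so rescue of galactose-driven cybrid death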). Conditions: complex I mutant cybrid cells, 72 h, stronger effect = higher value.
[4] abbreviates: stronger effect = lower value, cell number ratio, induced over uninduced.
Setting [5] is: measured here: relative caspase fold change +Dox/-Dox.
Setting [6] is: measured here: total cells with miR-34 induction, stronger effect = lower value.
Where [7] appears, read: measured here: total cells without miR-34 induction.

Several values for one entry are separate records, joined by “and”; a condition that tells them apart may be missing. Identical values can stand only once. Activity calls are given as the source filed them.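 How the source made its calls, unless noted: active means compounds whose cell count with miR-34 switched on is under 0.7 times the count with it off; inactive means the rest.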

As a reminder, the remaining activity is the signal under treatment as a percentage of the control signal. Regarding `Cc1nc2c(O)cccc2c(=O)[nH]1`, the remaining activity in assay [1] was 117% (inactive). The figures for the fold change in assay [2] (setting [4]) and in assay [2] (setting [5]) were 0.957 (inactive) and 0.648, respectively. Also, the results for the cell count in assay [2] (setting [6]) and in assay [2] (setting [7]) were 9130 and 9530, respectively. Also, in assay [3], the z-score was -0.215 (inactive).
As to `CC(C)c1ccc(C(=O)c2cccs2)c(SCCCCCCCCN(C)C)n1`, the remaining activity in assay [1] is 107% (inactive). In addition, the figures for the fold change in assay [2] (setting [4]) and in assay [2] (setting [5]) were 1.16 (inactive) and 1.04, respectively. The figures for the cell count in assay [2] (setting [6]) and in assay [2] (setting [7]) were 3590 and 3100, respectively. Further, in assay [3], the z-score is -1.04 (inactive).
Consider `CN1CCN(CCc2ccc(Cl)c(Cl)c2)CC1`, for which the remaining activity in assay [1] is 124% (inactive). The fold change in assay [2] (setting [4]) is 1.04 (inactive); in assay [2] (setting [5]), 1.01. The cell count was 7800 in assay [2] (setting [6]) and 7520 in assay [2] (setting [7]). Besides, the z-score in assay [3] is -0.73 (inactive).
On to `CC(C)N1CCN(c2ccc(C(=O)c3c(-c4ccc(O)cc4)sc4cc(O)ccc34)cc2)CC1`, for which, in assay [1], the remaining activity was 105% (inactive). The fold change in assay [2] (setting [4]) is 0.989 (inactive); in assay [2] (setting [5]) it was 1.64. In addition, the figures for the cell count in assay [2] (setting [6]) and in assay [2] (setting [7]) were 6900 and 6980, respectively. In assay [3], the z-score was -0.43 (inactive).
As for `COC(=O)[C@H]1C2C[C@H]3c4[nH]c5ccccc5c4CCN3C[C@H]2CC[C@@H]1O` (some centres not stated), the remaining activity in assay [1] was 106% (inactive). For the same compound, the fold change in assay [2] (setting [4]) is 0.968 (inactive); in assay [2] (setting [5]) it was 0.826. Also, the cell count in assay [2] (setting [6]) was 8540; in assay [2] (setting [7]) it was 8820. For the same compound, in assay [3], the z-score was -0.115 (inactive).
For `OC1CCC(Nc2nc(-c3ccccc3)nc3[nH]ccc23)CC1` (configuration not stated), in assay [1], the remaining activity is 112% (inactive). The fold change was 0.975 (inactive) in assay [2] (setting [4]) and 1.31 in assay [2] (setting [5]). In addition, the cell count in assay [2] (setting [6]) stood at 8990; in assay [2] (setting [7]), 9220. The z-score in assay [3] is 1.67 (inactive).
Take `CN(CCOc1ccc(CC(Nc2ccccc2C(=O)c2ccccc2)C(=O)O)cc1)c1ccccn1` (configuration not stated): the remaining activity in assay [1] was 103% (inactive). For the same compound, the fold change in assay [2] (setting [4]) was 0.954 (inactive); in assay [2] (setting [5]) it was 1.08. In addition, the cell count in assay [2] (setting [6]) turned out to be 7420; in assay [2] (setting [7]) it was 7780. The z-score in assay [3] is 1.48 (inactive).
As for `Cc1cc(C)c(S(=O)(=O)Nc2ccccc2C(F)(F)F)c(C)c1`, in assay [1], the remaining activity is 96.1% (inactive). The fold change in assay [2] (setting [4]) was 0.879 (inactive); in assay [2] (setting [5]), 0.932. Further, the cell count amounted to 6450 in assay [2] (setting [6]) and 7330 in assay [2] (setting [7]). In addition, the z-score in assay [3] is 1.2 (inactive).
As to `N#Cc1ccccc1OCC(O)CNCCNC(=O)Nc1ccccc1` (configuration not stated), the remaining activity in assay [1] is 118% (inactive). The fold change in assay [2] (setting [4]) is 0.847 (inactive); in assay [2] (setting [5]), 1.36. For the same compound, the values for the cell count in assay [2] (setting [6]) and in assay [2] (setting [7]) were 8970 and 10600, respectively. Besides, in assay [3], the z-score is -0.64 (inactive).
For `CCCCCCN(CCCCCC)C(=O)Cc1c(-c2ccc(Cl)cc2)[nH]c2ccc(Cl)cc12`, the remaining activity in assay [1] is 102% (inactive). The fold change is 0.89 (inactive) in assay [2] (setting [4]) and 0.984 in assay [2] (setting [5]). Also, the results for the cell count in assay [2] (setting [6]) and in assay [2] (setting [7]) were 5700 and 6410, respectively. Besides, in assay [3], the z-score is -1.19 (inactive).
On to `CC(C)c1ccccc1S(=O)(=O)c1cc(N)c2ncccc2c1[N+](=O)[O-]`, for which, in assay [1], the remaining activity is 94.3% (inactive). Besides, the values for the fold change in assay [2] (setting [4]) and in assay [2] (setting [5]) were 0.871 (inactive) and 1.36, respectively. Also, the cell count in assay [2] (setting [6]) is 6170; in assay [2] (setting [7]), 7090. In addition, in assay [3], the z-score was -0.685 (inactive).
Regarding `C1CCC2(CC1)CCNCC2`, the remaining activity in assay [1] is 105% (inactive). In addition, the fold change in assay [2] (setting [4]) is 0.955 (inactive); in assay [2] (setting [5]) it was 1.56. Further, the cell count amounted to 9280 in assay [2] (setting [6]) and 9730 in assay [2] (setting [7]). Besides, the z-score in assay [3] was 0.34 (inactive).
For the compound `CCCCc1nn(-c2ccccc2C(F)(F)F)c(=O)n1Cc1ccc(-c2ccccc2S(=O)(=O)NC(=O)c2sccc2C)cc1`, in assay [1], the remaining activity is 91.8% (inactive). The fold change in assay [2] (setting [4]) was 0.921 (inactive); in assay [2] (setting [5]), 1.21. The cell count in assay [2] (setting [6]) is 7450; in assay [2] (setting [7]) it was 8080. The z-score in assay [3] is 4.89 (active).
As for `c1ccc2cc(C3=NCCN3)ncc2c1`, in assay [1], the remaining activity is 113% (inactive). For the same compound, the fold change in assay [2] (setting [4]) was 0.991 (inactive); in assay [2] (setting [5]), 0.685. Besides, the cell count in assay [2] (setting [6]) is 9570; in assay [2] (setting [7]), 9660. Also, the z-score in assay [3] was -0.34 (inactive).
Turning to `CSc1cc2c(cc1C(F)(F)F)N(C(=O)Nc1cccnc1)CC2`, the remaining activity in assay [1] is 112% (inactive). Also, the fold change was 0.921 (inactive) in assay [2] (setting [4]) and 0.728 in assay [2] (setting [5]). Moreover, the cell count in assay [2] (setting [6]) worked out at 9460; in assay [2] (setting [7]) it was 10300. The z-score in assay [3] was 0.05 (inactive).
`COc1cccc(NC(=O)/C=C/c2ccc(Cl)cc2)c1`: the remaining activity in assay [1] was 93.6% (inactive). The fold change in assay [2] (setting [4]) is 0.9 (inactive); in assay [2] (setting [5]), 1.32. Also, the cell count in assay [2] (setting [6]) stood at 5860; in assay [2] (setting [7]) it was 6510. The z-score in assay [3] was 0.75 (inactive).
For `CS(=O)(=O)Nc1c(O)ccc2c1CCCC2C1=NCCN1` (configuration not stated), the remaining activity in assay [1] was 114% (inactive). The fold change in assay [2] (setting [4]) was 1 (inactive); in assay [2] (setting [5]), 0.792. The cell count worked out at 9080 in assay [2] (setting [6]) and 9050 in assay [2] (setting [7]). In assay [3], the z-score was -0.21 (inactive).
In the case of `O=C(Cc1ccccc1)Nc1nc2ccc(Cl)cc2c2nc(-c3ccco3)nn12`, the remaining activity in assay [1] was 112% (inactive). For the same compound, the fold change is 1 (inactive) in assay [2] (setting [4]) and 0.707 in assay [2] (setting [5]). In addition, the cell count in assay [2] (setting [6]) worked out at 7840; in assay [2] (setting [7]), 7820. Moreover, the z-score in assay [3] was 0.635 (inactive).
For `C[C@@H](CN1CCC(n2c(=O)[nH]c3cc(Cl)ccc32)CC1)NC(=O)c1ccc2ccccc2c1`, in assay [1], the remaining activity was 106% (inactive). The fold change in assay [2] (setting [4]) was 1.11 (inactive); in assay [2] (setting [5]) it was 0.89. Besides, the cell count in assay [2] (setting [6]) is 3940; in assay [2] (setting [7]), 3560. Also, the z-score in assay [3] is -1.04 (inactive).
In the case of `CC(O)(C(=O)Nc1ccc(S(=O)(=O)c2ccccc2)cc1)C(F)(F)F` (configuration not stated), the remaining activity in assay [1] was 125% (inactive). In addition, the fold change in assay [2] (setting [4]) was 0.907 (inactive) and 0.921 (inactive); in assay [2] (setting [5]), 1.29 and 0.986. Further, the cell count is 4820 and 7390 in assay [2] (setting [6]); 5310 and 8020 in assay [2] (setting [7]). Also, the z-score in assay [3] is -0.32 (inactive).
Take `N[C@@H](C(=O)O)c1ccc(C(=O)O)c(C(=O)O)c1`: in assay [1], the remaining activity was 95.5% (inactive). For the same compound, the values for the fold change in assay [2] (setting [4]) and in assay [2] (setting [5]) were 0.914 (inactive) and 0.832, respectively. In addition, the cell count came out at 8600 in assay [2] (setting [6]) and 9410 in assay [2] (setting [7]). Besides, in assay [3], the z-score was 0.05 (inactive).
`CC[C@@H](C)[C@H]1O[C@]2(CC[C@@H]1C)C[C@@H]1C[C@@H](C/C=C(\C)[C@@H](O[C@H]3C[C@H](OC)[C@@H](O[C@H]4C[C@H](OC)[C@@H](O)[C@H](C)O4)[C@H](C)O3)[C@@H](C)/C=C/C=C3\CO[C@@H]4[C@H](O)C(C)=CC(C(=O)O1)[C@]34O)O2` (some centres not stated) (tested in a mixture with another compound): the remaining activity in assay [1] is 124% (inactive). Further, the values for the fold change in assay [2] (setting [4]) and in assay [2] (setting [5]) were 0.987 (inactive) and 1.53, respectively. Moreover, the values for the cell count in assay [2] (setting [6]) and in assay [2] (setting [7]) were 507 and 514, respectively. The z-score in assay [3] is -1.04 (inactive).
